ATXN viability: Viability Counterscreen for Primary qHTS for Inhibitors of ATXN expression; Potency, µM (top dose mostly 56.7 µM), hits mostly cytotoxic; S2 cells (HEK-293 line with an ATXN2-luciferase reporter) viability, CellTiter-Fluor protease fluorescence, 24 h; AID 651635, 2014; actives 0.49% (n = 400,000); note: potency is the fitted concentration of half-maximal effect; nearly all actives have a fitted effect of over 40% in size
TGFb inhibitor: qHTS for Inhibitors of TGF-b | HepG2 CAGA-GFP TGF-b/SMAD3 reporter, GFP fluorescence, 18 h; TGF-beta stimulated, 500 pg/mL final | Potency, µM (doses to about 46.1 µM), inactives show at the highest dose activity, negative = inhibition, actives largely listed as inhibitors | actives 1.2% (n = 410,000) | AID 588855, 2011; note: potency is the fitted concentration of half-maximal effect; % is set by controls: 0 for no effect and ±100 for the full control effect; nearly all actives have a fitted effect of over 65% in size
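Per well, imaged GFP fluorescence of HEPG2 CAGA-GFP cells gives the signal; cells get compound, then TGF-beta (500 pg/mL final), 18 h at 37 degrees C; %Activity versus -TGF-beta and +DMSO controls.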
HepG2 viability: qHTS for Inhibitors of TGF-b: Cytotox Counterscreen. HepG2 CAGA-GFP viability, ATP luminescence, 18 h. Potency, µM (doses to about 46.1 µM), for the others: top-dose activity change, negative = cytotoxicity, usual class: cytotoxic. actives 0.76% (n = 410,000). AID 588856, 2011; note: potency is the fitted concentration of half-maximal effect
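HepG2 CAGA-GFP cells (1000/well, DMEM with 1% FBS) received compound, then TGF-beta at 500 pg/mL final, and were incubated 18 hours at 37 degrees C. Viability was read by CellTiter-Glo luminescence. Media-only wells were set as complete cell-killing and DMSO as no toxicity.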
D3 ag: qHTS of D3 Dopamine Receptor Agonist: qHTS; AID 652048, 2013; max activation, %; actives 0.58% (n = 410,000); D3R DiscoveRx beta-arrestin cells, luminescence, 90 min; in the data active = max activation above about 30%; note: 0% is about no effect
Target sequence (P35462 whole entry, looked up): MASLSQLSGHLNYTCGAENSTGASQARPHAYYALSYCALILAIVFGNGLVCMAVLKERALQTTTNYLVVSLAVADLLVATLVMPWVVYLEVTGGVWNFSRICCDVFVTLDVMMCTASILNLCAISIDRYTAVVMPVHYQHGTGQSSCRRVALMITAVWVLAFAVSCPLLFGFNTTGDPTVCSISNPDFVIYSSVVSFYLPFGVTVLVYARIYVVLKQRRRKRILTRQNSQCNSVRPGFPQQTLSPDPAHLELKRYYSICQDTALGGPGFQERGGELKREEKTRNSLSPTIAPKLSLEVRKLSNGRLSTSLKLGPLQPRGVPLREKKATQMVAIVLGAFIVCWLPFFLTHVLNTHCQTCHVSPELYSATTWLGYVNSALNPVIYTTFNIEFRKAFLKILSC
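Agonist-mode cell screen: cells plated at 1500/well and incubated overnight at 37 °C, then exposed to library compounds for 90 min at 37 °C. Detection reagent was added for 30–60 min at room temperature, and luminescence was read.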
DRD3 antagonist: qHTS of D3 Dopamine Receptor Antagonist: qHTS; max response, negative = inhibition, %; D3R cells, DiscoveRx beta-arrestin luminescence, antagonist mode; hits give low values; actives 2.5% (n = 360,000); D(3) dopamine receptor (Homo sapiens), P35462; in the data active = max response below about -50%; inconclusive = no clear call, values can overlap the other calls; note: % is set by controls: 0 for no effect and ±100 for the full control effect
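Cells plated overnight at 1500 cells/well, then exposed to library compounds with dopamine controls for 90 minutes at 37 degrees C. DiscoveRx reagent added for 30–60 minutes at room temperature; luminescence read, quantitative HTS format.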
ATXN2 expr inh: Primary qHTS for Inhibitors of ATXN expression; HEK-293 ATXN2-luciferase reporter, luminescence, 24 h; Potency, µM (highest dose often 57 µM), without a hit: top-dose activity change, negative = inhibition, usual class: inhibitors; actives 0.72% (n = 360,000); note: potency is the fitted concentration of half-maximal effect; % is set by controls: 0 for no effect and ±100 for the full control effect; nearly all actives have a fitted effect of over 55% in size
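ATXN2-luciferase reporter cells (luciferase flanked by upstream and downstream ATXN2 gene portions) were treated 24 h at 37 °C with compounds at up to 57 uM. SteadyGlo luminescence gave expression; GF-AFC fluorescence gave viability.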
The depositor's hits bear a star; i = inactive; ? = inconclusive; / = no result shown; [ ] = remark or other dose. An excerpt weighted towards active compounds, which were near 4.7% of everything screened. Unless noted, calls come from the whole dose curve; as a rule, active = well fitted curve in the direction sought with a large enough effect; inconclusive = small, poorly fitted or top-dose-only effect, or another doubt; inactive = no such curve, though single readings can be large; an effect the other way counts as inactive or inconclusive.

SMILES | ATXN viability | TGFb inhibitor | HepG2 viability | D3 ag | DRD3 antagonist | ATXN2 expr inh
O=[N+]([O-])c1ccccc1OCC(O)CN1CCN(CC(O)COc2ccccc2[N+](=O)[O-])CC1 (configuration not stated) | ? | -3% | -18% | -5 | -93* | /
O=S(=O)(c1ccccc1)c1nc(-c2ccccc2Cl)oc1N1CCCCCC1 | i | 5% | -6% | -7 | / | -6%
Cc1cc(C)c(C#N)c(SCCS(=O)(=O)Cc2ccc(Cl)cc2)n1 | i | 14µM* | -5% | 2 | 6 | -16%
COc1ccc(-n2c(=O)c3ccccc3n(Cc3cccc(C)c3)c2=O)cc1 | i | ? | 6% | 6 | / | 10%
O=C(Nc1ccc2c(c1)OCCO2)C(C1CC1)N1CCN(C/C=C/c2ccccc2)CC1 (configuration not stated) | ? | -14% | -18% | -5 | -59* | -15%
N#C/C(=N/Nc1ccc([N+](=O)[O-])cc1)C(=N)N1CCCCC1 | i | -20% | -9% | -12 | -54* | 89%[11.3 µM]
Cc1ccc(CN2CCc3nnc(C(C)NC(=O)c4cc(F)ccc4F)n3CC2)o1 (configuration not stated) | i | / | / | / | / | /
CCc1cc(C(=O)NCC2Cc3cc(-c4ccccc4C(C)=O)ccc3O2)no1 (configuration not stated) | i | / | / | / | / | /
COc1ccc(Oc2nc3c(c(=O)n(C)c(=O)n3C)n2Cc2ccccc2Cl)cc1 | i | 0% | 4% | -4 | / | 3%
O=C1C(CO)C(CO)C(CO)C1CO (configuration not stated) | i | -3% | 1% | 39* | -6 | -4%
CCN(c1ccccc1)S(=O)(=O)c1ccc(NC(=O)c2nc(SC(C)C)ncc2Cl)cc1 | ? | -8% | -24% | 3 | / | -13%
COc1cccc(CNc2ccc(N3CCC(C)CC3)cc2)c1OC | i | ? | -39% | -27 | -64* | -14%
CCC(C)(C)n1nnnc1C(c1cccc(C#N)c1)N1CCN(c2cc(C)ccc2C)CC1 (configuration not stated) | i | 12% | -1% | -8 | -60* | -11%
COc1cc(C(C)=O)ccc1OCC(=O)N1CCC(Cc2ccccc2)CC1 | i | -14% | -13% | 2 | 10 | /
COc1ccc(-c2ccc(C)cc2)cc1[C@H]1[C@@H]2C=CCC[C@@]2(C)C(=O)N1Cc1ccccc1 | i | ? | -20% | -44 | -56* | ?
Cc1ccc(Cc2nc3ccccc3nc2SCC(=O)N2CCN(c3ccccc3F)CC2)cc1 | / | -3% | 1% | 3 | / | /
Cn1c(C(=O)NCCCN2CCN(c3ccccc3F)CC2)cc2c(=O)n(C)c3ccccc3c21 | ? | 2% | -19% | -1 | -73* | -22%
Cc1oc(-c2ccccc2)nc1CSc1nc2c(c(=O)[nH]1)CCC2 | i | -9% | 4% | 27 | 152 | -1%
N#Cc1cc(-c2ccc(Cl)cc2)cn(Cc2c(Cl)cccc2Cl)c1=O | i | 19% | 5% | 0 | -50* | 11%
O=C(Nc1ccc(Cl)cc1)Nc1ccc2c(c1)OCO2 | i | -15% | 1% | -7 | -23 | 26%
O=C(NNC(=O)c1ccc2ccccc2n1)c1ccc(O)cc1 | i | -14% | -14% | 3 | -4 | -15%
COc1ccc2cc(-c3nc(-c4ccc(S(C)=O)cc4)[nH]c3-c3ccncc3)ccc2c1 (configuration not stated) | / | / | / | / | / | -17%
CC(C)=CCCC1(C)C=Cc2c(c(C)cc3c2[nH]c2cc(O)ccc23)O1 (configuration not stated) | 28µM* | 11µM* | 11µM* | 3 | 25 | ?
Cc1ccn2c(Cc3ccccc3)c(-c3ccc(Br)cc3)nc2c1 | 14µM* | 9% | -2% | -12 | ? | 0%
Cc1[nH]n2c(=O)c(C#N)c(-c3ccccc3)nc2c1-c1ccccc1 | ? | -6% | -21% | 0 | -60* | -25%
SMILES | ATXN viability | TGFb inhibitor | HepG2 viability | D3 ag | DRD3 antagonist | ATXN2 expr inh
CC(C)(C)OC(=O)NCc1ccc(CNC(=O)c2[nH]cnc2C(=O)NCC(=O)OCc2ccccc2)cc1 | ? | -2% | -1% | 43* | 127 | ?
CC(C)CCNC(=O)COc1ccc2c(c1)C(=O)CC(C)(C)O2 | i | -4% | 0% | 2 | 4 | 51%
CCN(CC)S(=O)(=O)c1ccc2c(c1)nc(CN(C)C(=O)Nc1ccc(C)c(F)c1)n2C | i | ? | -18% | -30 | / | 2%
C=CCC[C@@H](Cc1ccc(F)cc1)C(=O)OC[C@@H](Cc1c[nH]c2ccccc12)NC(=O)[C@@H](CC=C)CC(=O)N(CCO)Cc1ccccc1 | ? | 13µM* | -69% | 41* | 129 | ?
O=C(CCOc1ccccc1)N(Cc1cccnc1)c1nc2ccc(F)cc2s1 | / | ? | -21% | -16 | / | /
CCn1cc(CNC(=O)c2cc(-c3ccc(C)cc3)nc3ccc(Br)cc23)c(C)n1 | i | -25% | -22% | 4 | / | 11%
CC1(C)CC(=O)c2cc(OCC(=O)NCCN3CCCc4ccccc43)ccc2O1 | i | -18% | -17% | -31 | -68* | -6%
COc1ccccc1-c1cc(C(=O)N/N=C/c2ccoc2)c2ccccc2n1 | i | 3% | -1% | -8 | -51* | -18%
CCc1nnc(NS(=O)(=O)c2ccc(Nc3ccc([N+](=O)[O-])c4nonc34)cc2)s1 | / | -6% | -2% | -11 | -63* | -12%
CCOC(=O)N1CCc2c(sc3c2c(=O)n(Cc2ccccc2)c(=O)n3CC(=O)Nc2ccc(C)cc2C)C1 | / | -17% | 0% | -5 | / | /
Cc1cc([N+](=O)[O-])ccc1NC(=S)NC(=O)Cc1ccccc1 | i | ? | 9% | -18 | -61* | 3%
COc1cccc(C(c2nnnn2C(C)(C)C)N2CCN(C3CCCCC3)CC2)c1OC (configuration not stated) | i | -2% | -19% | -5 | 11 | -10%
CCc1cccc(OCCN2CCCC2)c1 | i | 5% | 16% | -34 | -60* | -9%
O=C(Nc1ccccc1F)c1ccc2c(Cl)c3c(nc2c1)CCC3 | i | ? | 10µM* | -6 | / | -68%
O=[N+]([O-])c1ccc(O)c(-c2ccnc3cc(-c4ccccc4)nn23)c1 | ? | ? | -49% | 4 | / | ?
O=C(Nc1cccc(Oc2ccccc2)c1)C1Cc2c(-c3ccc4c(c3)OCO4)ccnc2O1 (configuration not stated) | i | 10% | 2% | -9 | -15 | 10%
O=c1oc2ccccc2c(NC2CCCCC2)c1NS(=O)(=O)c1ccc(F)cc1 | i | 13% | -23% | -2 | 17 | -1%

Bioassay records deposited in PubChem by National Center for Advancing Translational Sciences (NCATS).
